Experimental data as given in PubChem BioAssay (NCI).
Compounds without any hit were thinned out: in the full panel of roughly 83,000, 20% have a hit.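 Growth was measured after 48 h exposure to one concentration of compound in 96-well plates. Values under 10 count as active.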 Activity calls are given as the source filed them.

These compounds were tested on LOX IMVI melanoma (assay: NCI-60 one-dose screen, 48 h (100 = growth as untreated, 0 = no growth, -100 = all killed)). Details: 10 µM.
Cc1ccc(/C=C/C(=O)c2ccc(NC(=O)CSc3nnc(-c4c[nH]c5ccccc45)n3-c3ccccc3)cc2)cc1 was tested, and the growth was 78.4% (inactive).
In the case of O=C(Nc1nc2ccc([N+](=O)[O-])cc2s1)Nc1cc(Cl)ccc1I, the growth is reported as -82.4% (active).
Cc1ccc(C(=O)CSc2nnc(-c3c[nH]c4ccccc34)n2-c2ccccc2)cc1 was tested, and the growth was -19.5% (active).
With COc1ccc2[nH]c(O)c(N=NC(=O)c3cc(-c4ccc(C)cc4)nc4ccccc34)c2c1 the growth was 83.5% (inactive).
In the case of Cn1cc(/C=N/Nc2cccc(Cl)n2)c2ccccc21, the growth is reported as 50.1% (inactive).
N#Cc1ccc(-c2nn(-c3ccc(C(=O)O)cc3)cc2CNc2ccc(Cl)cc2)cc1 was tested, and the growth was 60.8% (inactive).
For O=c1[nH]c2ccccc2cc1CSc1ccc(Nc2nccc(-c3ccc4ccccc4c3)n2)cc1, the growth was 3.77% (active).
For OCCCNc1oc(-c2ccccc2)nc1[P+](c1ccccc1)(c1ccccc1)c1ccccc1, the growth was -16.6% (active).
For COc1ccc(C(=O)/C=C/c2cc(C(F)(F)F)cc(C(F)(F)F)c2)cc1S(N)(=O)=O, the growth was -100% (active).
For CS(=O)(=O)Nc1ccc(-c2ccc3c(c2)ncn3-c2ccc(NC(=O)Nc3ccc(Cl)c(C(F)(F)F)c3)cc2)cc1, the growth was -97% (active).
With O=c1nc(-c2ccccc2)cc(-c2cc3ccccc3nc2Cl)[nH]1 the growth was -87.7% (active).
COc1cccc(/C=C2\N=C(C)N(CCc3ccc(S(N)(=O)=O)cc3)C2=O)c1 was tested, and the growth was 97.4% (inactive).
O=S(=O)(Nc1ncccn1)c1ccc(-n2c(-c3ccccc3)nc(-c3ccccc3)c2-c2ccccc2)cc1 was tested, and the growth was 85.7% (inactive).
With Cc1ccc(-c2nc(Nc3ccc(S(N)(=O)=O)cc3)c3ccccc3n2)cc1 the growth was -71.5% (active).
COc1ccc(C(C)=C(c2ccc(OCCCN(C)C)cc2)c2ccc(OCCCN(C)C)cc2)cc1 was tested, and the growth was -92.5% (active).
With COC[C@@H](CC(C)C)N=C1NC(=O)/C(=C/c2ccc3ncsc3c2)N1 the growth was 0.514% (active).
For Cc1ccc(-c2nc3ccc(C(=O)N=Nc4c(O)[nH]c5ccc(Cl)cc45)cc3[nH]2)cc1, the growth was -100% (active).
In the case of COc1cccc(/C=N/NC(=O)c2ccc3nc(-c4ccc(Cl)cc4)[nH]c3c2)c1O, the growth is reported as -97.2% (active).
With N#Cc1ccc(-c2nn(-c3ccc(C(=O)O)cc3)cc2CNc2ccc(Oc3ccccc3)cc2)cc1 the growth was 24.1% (inactive).
With CC(=O)c1ccc(Nc2nc(SCCC(C)C)nc(-c3ccc(F)cc3)c2C#N)cc1 the growth was 5.44% (active).
Cc1cc(C)nc(NS(=O)(=O)c2ccc(N/C(N)=N/c3nccc(-c4ccccc4)n3)cc2)n1 was tested, and the growth was 39.4% (inactive).
With COc1cccc(-c2ccnc(/N=C(\N)Nc3ccc(S(=O)(=O)Nc4nc(C)cc(C)n4)cc3)n2)c1 the growth was 85.8% (inactive).
In the case of CC(=O)C1=C(C)NC(SCC(=O)Nc2ccc(S(=O)(=O)Nc3cc(C)on3)cc2)=NC1c1ccccc1 (stereo not drawn), the growth is reported as 92.8% (inactive).
COc1cccc2nc(Nc3ccc(F)c(NC(=O)c4ccc(CN5CCN(C)CC5)c(C(F)(F)F)c4)c3)ccc12 was tested, and the growth was -100% (active).
In the case of CNCc1cccc2c1OCCCCCC[C@@](C)(O)CC1(CC1)S(=O)(=O)c1ccc(cc1)-c1cnc(N)c(n1)C(=O)N2, the growth is reported as -100% (active).
CN(C)c1ccc(/C=C/c2nc3ccccc3c(=O)n2CC(=O)Nc2ccccc2)cc1 was tested, and the growth was 1.57% (active).
O=C1CCC(N2Cc3c(C#CCCCNC(=O)c4ccc(NC(=O)[C@@H]5NC6(CCCCC6)[C@@]6(C(=O)Nc7cc(Cl)ccc76)[C@H]5c5cccc(Cl)c5F)cc4)cccc3C2=O)C(=O)N1 (stereo partly drawn) was tested, and the growth was 27.5% (inactive).
For O=C(N/N=C/c1ccc(-c2cccc([N+](=O)[O-])c2)o1)c1[nH]c2ccc(Br)cc2c1-c1ccccc1, the growth was 7.19% (active).
In the case of O=C(c1ccc(Cl)cc1)C1[C@H](c2ccccc2Br)[C@@H](c2ccccc2)NC12C(=O)Nc1ccc(Br)cc12 (stereo partly drawn), the growth is reported as -100% (active).
In the case of O=C(c1ccc(Cl)cc1)C1[C@H](c2ccccc2Br)[C@@H](c2ccccc2)NC12C(=O)Nc1ccccc12 (stereo partly drawn), the growth is reported as -69.1% (active).
With O=C(Nc1cc(Cl)cc(Cl)c1)Nc1cc(Cl)cc(Cl)c1 the growth was -91.1% (active).
With CC(C)C1=C[C@@]23CC[C@@H]4[C@](C)(CCC[C@]4(C)C(=O)NCc4ccccc4)[C@H]2C[C@@H]1[C@H]1C(=O)CCC(=O)[C@H]13 the growth was 27% (inactive).
COc1ccc(Nc2nc(N)n(Cc3cccc(Br)c3)n2)cc1 was tested, and the growth was -67.3% (active).
